Laboratory results as given in the supplement of paper PMC12282887.
± gives the standard deviation of the averaged measurements.

Tested on: E. coli BW25113 marRABp lux reporter
Assay: promoter activity interaction Z-score (Lux/OD deviation from empty-vector control); higher = stronger promoter induction by the compound
Procedure: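 E. coli BW25113 (wild type or ΔmarA/ΔsoxS/Δrob) carrying pTU175 luxCDABE promoter reporters was grown in LB in 384-well plates at 37°C with each of 94 compounds at 4 two-fold concentrations, in biological duplicates. Luminescence and OD600 were read every 30 min for 12 h and integrated as AUC over 8 h (0-8 h WT, 1-9 h mutants). Lux AUC was divided by OD AUC; the interaction score is the residual of a Huber robust fit of each promoter against the empty-vector control, then Z-transformed per promoter.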

Structure (SMILES) | promoter activity interaction Z-score (6.9 µg/ml, genetic background: wild type) | promoter activity interaction Z-score (6.9 µg/ml, genetic background: ΔmarA) | promoter activity interaction Z-score (6.9 µg/ml, genetic background: Δrob) | promoter activity interaction Z-score (6.9 µg/ml, genetic background: ΔsoxS) | promoter activity interaction Z-score (13.8 µg/ml, genetic background: wild type) | promoter activity interaction Z-score (13.8 µg/ml, genetic background: ΔmarA) | promoter activity interaction Z-score (13.8 µg/ml, genetic background: Δrob) | promoter activity interaction Z-score (13.8 µg/ml, genetic background: ΔsoxS) | promoter activity interaction Z-score (27.5 µg/ml, genetic background: wild type) | promoter activity interaction Z-score (27.5 µg/ml, genetic background: ΔmarA) | promoter activity interaction Z-score (27.5 µg/ml, genetic background: Δrob) | promoter activity interaction Z-score (27.5 µg/ml, genetic background: ΔsoxS) | promoter activity interaction Z-score (55 µg/ml, genetic background: wild type) | promoter activity interaction Z-score (55 µg/ml, genetic background: ΔmarA) | promoter activity interaction Z-score (55 µg/ml, genetic background: Δrob) | promoter activity interaction Z-score (55 µg/ml, genetic background: ΔsoxS) | promoter activity interaction Z-score (11.9 µg/ml, genetic background: wild type) | promoter activity interaction Z-score (11.9 µg/ml, genetic background: ΔmarA) | promoter activity interaction Z-score (11.9 µg/ml, genetic background: Δrob) | promoter activity interaction Z-score (11.9 µg/ml, genetic background: ΔsoxS) | promoter activity interaction Z-score (23.7 µg/ml, genetic background: wild type) | promoter activity interaction Z-score (23.7 µg/ml, genetic background: ΔmarA) | promoter activity interaction Z-score (23.7 µg/ml, genetic background: Δrob) | promoter activity interaction Z-score (23.7 µg/ml, genetic background: ΔsoxS) | promoter activity interaction Z-score (47.4 µg/ml, genetic background: wild type) | promoter activity interaction Z-score (47.4 µg/ml, genetic background: ΔmarA) | promoter activity interaction Z-score (47.4 µg/ml, genetic background: Δrob) | promoter activity interaction Z-score (47.4 µg/ml, genetic background: ΔsoxS) | promoter activity interaction Z-score (94.8 µg/ml, genetic background: wild type) | promoter activity interaction Z-score (94.8 µg/ml, genetic background: ΔmarA) | promoter activity interaction Z-score (94.8 µg/ml, genetic background: Δrob) | promoter activity interaction Z-score (94.8 µg/ml, genetic background: ΔsoxS)
CCCC(=O)O [Butyrate] | -0.205 ± 0.013 | -0.16 ± 0.12 | 0.206 ± 0.17 | 0.201 ± 0.094 | -0.136 ± 0.0092 | 0.187 ± 0.35 | 0.0966 ± 0.16 | 0.00738 ± 0.051 | -0.429 ± 0.012 | -0.0336 ± 0.044 | 0.0375 ± 0.0006 | 0.0783 ± 0.13 | -0.383 ± 0.07 | -0.0286 ± 0.24 | 0.0661 ± 0.17 | 0.114 ± 0.15 | – | – | – | – | – | – | – | – | – | – | – | – | – | – | – | –
NCCc1ccc(O)c(O)c1 [Dopamine] | – | – | – | – | – | – | – | – | – | – | – | – | – | – | – | – | 0.0994 ± 0.32 | -0.339 ± 0.18 | -0.285 ± 0.05 | -0.021 ± 0.064 | -0.265 ± 0.15 | 0.159 ± 0.52 | 0.121 ± 0.22 | -0.3 ± 0.046 | 0.113 ± 0.12 | -0.369 ± 0.073 | -0.155 ± 0.3 | -0.126 ± 0.099 | -0.305 ± 0.37 | 0.217 ± 1.1 | -0.642 ± 0.091 | -0.61 ± 0.21
